The list is not random: actives were taken first. Their share in the collection is about 1.1%.
S-ASM inh = inhibitors of human secretory acid sphingomyelinase; P17405; placental ASM, HMU-PC fluorogenic substrate, 60 min; Potency, µM (doses to about 57.5 µM), inactives show at the highest dose activity change, negative = inhibition, hits mostly inhibitors; 340,000 tested, 0.006% active; AID 504937; also: potency is read from the fitted curve at half-maximal effect
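Fluorogenic HMU-PC substrate (9 uM final) is turned over by placental ASM in 60 min at 37 C after a 10 min compound preincubation. Reaction ended by alkaline stop (pH 10), with fluorescence read at 386/447 nm.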
RXFP1 antagonist = antagonists of human relaxin receptor RXFP1; HEK293-RXFP1, relaxin-stimulated cAMP HTRF, 30 min; hits give low values; Q9HBX9; AID 1259400; 350,000 tested, 0.59% active; activity change, negative = inhibition, % at 57.5 µM;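 active = activity change of -60% or lower, but not beyond a set lower limit; inconclusive = change between -60% and -40%, or beyond the set limit; inactive = change above -40%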; also: % is scaled to controls: 0 for no effect and ±100 for the full control effect
Target sequence (Q9HBX9 whole entry, looked up): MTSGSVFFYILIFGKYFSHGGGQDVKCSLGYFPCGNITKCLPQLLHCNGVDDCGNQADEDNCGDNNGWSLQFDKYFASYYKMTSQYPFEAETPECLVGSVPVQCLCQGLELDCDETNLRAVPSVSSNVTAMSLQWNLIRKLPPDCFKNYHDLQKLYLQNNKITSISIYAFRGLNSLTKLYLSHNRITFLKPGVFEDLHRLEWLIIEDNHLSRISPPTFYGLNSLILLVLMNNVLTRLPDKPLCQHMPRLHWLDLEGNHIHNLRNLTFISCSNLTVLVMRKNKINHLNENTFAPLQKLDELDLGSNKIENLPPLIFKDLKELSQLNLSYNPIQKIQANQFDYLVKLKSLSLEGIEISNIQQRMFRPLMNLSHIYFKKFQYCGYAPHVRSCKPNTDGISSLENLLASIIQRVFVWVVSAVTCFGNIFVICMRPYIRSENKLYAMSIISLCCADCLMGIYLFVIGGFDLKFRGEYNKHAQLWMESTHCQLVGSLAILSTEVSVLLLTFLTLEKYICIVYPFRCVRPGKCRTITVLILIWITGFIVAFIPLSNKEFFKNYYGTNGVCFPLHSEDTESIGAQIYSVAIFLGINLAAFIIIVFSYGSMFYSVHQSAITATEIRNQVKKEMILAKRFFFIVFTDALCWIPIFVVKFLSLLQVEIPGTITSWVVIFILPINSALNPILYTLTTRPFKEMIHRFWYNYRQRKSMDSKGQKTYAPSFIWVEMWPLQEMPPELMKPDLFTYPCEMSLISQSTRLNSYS
gsp ag = activates gsp, the McCune-Albright syndrome mutation. AID 624287. 340,000 tested, 0.13% active. gsp mutant cells, cAMP HTRF, 30 min. Potency, µM (doses to about 76.9 µM), without a hit: at the highest dose activation (cAMP increase), most hits filed as activators; active = well fitted activation curve with a large enough effect; inconclusive = small, poorly fitted or top-dose-only effect, or another doubt; inactive = no such curve, though single readings can be large or run the other way; cell line not stated here;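 also: phosphodiesterase inhibitor Ro 20-1724 added with compounds to block cAMP breakdown; potency is read from the fitted curve at half-maximal effect; nearly all actives have a fitted effect of over 60% in size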
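Cells stably selected in G418 were plated at 2000/well, grown 16-24 hr, then given compounds in DMSO with the PDE inhibitor […] (300 uM solution added) for 30 min at 37C; cAMP was read by HTRF.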
RXFP1 agonist = RXFP1 (human) receptor agonism | Q9HBX9 | HEK293T-RXFP1 cAMP TR-FRET, 30 min; response scale: percent of porcine relaxin response, buffer zero | Potency, µM (highest dose often 57.5 µM), for inactives: at the highest dose activation, hits mostly activators | 370,000 tested, 0.3% active | AID 2676; also: potency is read from the fitted curve at half-maximal effect; % is scaled to controls: 0 for no effect and ±100 for the full control effect; nearly all actives have a fitted effect of over 60% in size
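cAMP rise read by TR-FRET after 30 min, 37C compound exposure (up to 58 uM) in RXFP1-transfected HEK293 cells with Ro 20174 present. EC50 from Hill-equation fits, with 29 nM porcine relaxin as 100% and buffer as basal.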
Integrin act MD = integrin-mediated muscular dystrophy alleviation activation; alpha7betagal myoblasts, beta-gal FDG fluorescence, 48 h; Potency, µM (highest dose often 38.3 µM), for the others: top-dose activation, actives largely listed as activators; 350,000 tested, 0.064% active; AID 624291;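 also: potency is read from the fitted curve at half-maximal effect; 100% = response of the positive control SU9516; nearly all actives have a fitted effect of over 60% in size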
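alpha7betagal+/- myoblasts (passage 13, 250/well) treated 48 h at 37C with compounds at 1:260 dilution of DMSO stock. Lysed, then beta-galactosidase activity read as FDG fluorescence (ex 480/em 540) after 30 min, with pre-read for autofluorescence.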
gsp antagonist = gsp mutant antagonism; gsp-mutant cells, cAMP HTRF, 30 min; 340,000 tested, 0.4% active; Potency, µM (highest dose often 76.9 µM), for inactives: at the top dose activity change, negative = inhibition, actives largely listed as inhibitors; calls by dose curve; cell line not stated here;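 also: intracellular cAMP measured with PDE inhibitor Ro 20-1724 present during compound exposure; potency is read from the fitted curve at half-maximal effect; % is scaled to controls: 0 for no effect and ±100 for the full control effect; nearly all actives have a fitted effect of over 65% in size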
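HTRF cAMP read-out (cAMP-d2 plus anti-cAMP antibody-K in lysis buffer, 30 min RT). Before lysis, cells are exposed to compounds with […] for 30 min at 37C in DPBS containing Ca/Mg, BSA and Tween 20.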
* hit, by the source's call; ? = inconclusive; nt = no result shown; [ ] = dose if it differs, or a comment. Unless noted, calls follow the shape of the dose curve; as a rule, active = well fitted curve in the direction sought with a large enough effect; inconclusive = small, poorly fitted or top-dose-only effect, or another doubt; inactive = no such curve, though single readings can be large; an effect the other way counts as inactive or inconclusive.

SMILES	S-ASM inh	RXFP1 antagonist	gsp ag	RXFP1 agonist	Integrin act MD	gsp antagonist
CN(C)CC1CCC/C(=C\c2ccc(OC(=O)c3ccc(Cl)cc3)cc2)C1=O (centres undefined)	-2.8%	-11.7	5.6%	nt	-5.1%	7.3%
CC(C)Cn1c(SCC(=O)NC(=O)NC2CCCC2)nc2ccccc21	-11.5%	-66.0*	-23.0%	0.5%	-35.7%	?
Cc1ccc(-c2nnc(Nc3ccc4c(c3)OCO4)c3ccccc23)cc1S(N)(=O)=O	0.0%	-19.5	-0.8%[15.4 µM]	1.5%	5.9%	28.2µM*
COc1cc(/C=N/NC(=O)c2nnn(-c3nonc3N)c2-c2cccs2)ccc1O	-17.1%	-15.5	1.9%	-0.5%	-17.9%	22.4µM*
Cc1ccccc1S(=O)(=O)N1[C@@H](c2ccc(Cl)cc2)C(C(=O)O)=CC[C@H]1c1ccc(Cl)cc1	5.2%	nt	nt	nt	7.5%	-13.0%
CCc1nc2ccc(C(=O)NCc3cc(OC)ccc3OC)cc2nc1CC	nt	-26.5	nt	2.4%	nt	nt
Cc1cc(Br)c2nc3c(c(C(=O)O)c2c1)CCCCC3	3.7%	52.2	157.1%[15.4 µM]	2.24µM*	-9.7%	11.1%
Cc1sc2ncn(CC(=O)N3CCN(c4cccc(Cl)c4)CC3)c(=O)c2c1S(=O)(=O)N1CCC(C)CC1	nt	-15.6	nt	0.2%	nt	nt
Cc1cc(=O)[nH]c(SCC(=O)C23CC4CC(CC(C4)C2)C3)c1C#N	3.5%	16.6	19.0%	0.6%	7.4%	35.5µM*
COc1ccc(CN(CC(=O)NCCC(C)C)C(=O)CCC(=O)Nc2nccs2)cc1	1.8%	-69.2*	3.2%	-4.0%	11.3%	-2.4%
CCOC(=O)c1cc(=O)c2c(OCC(COc3cccc4oc(C(=O)OCC)cc(=O)c34)OC(=O)[C@@H](N)CCCCN)cccc2o1	nt	33.6	nt	nt	nt	nt
Cc1ccsc1/C=N/NC(=O)c1ccc(Cn2cc(Br)cn2)o1	-2.9%	-3.7	-53.4%	-0.7%	22.0%	-9.5%
COc1ccc(CN2C(=O)c3cccnc3C2=O)cc1S(=O)(=O)N1CC(C)Oc2ccccc21 (centres undefined)	-0.3%	3.3	?	?	8.7%	11.7%
O=C(NCC(O)CO)c1c(I)c(C(=O)NCC(O)CO)c(I)c(N(CCO)C(=O)CO)c1I (centres undefined)	nt	4.2	nt	nt	nt	nt
CC(=O)N1CCOc2ccc(S(=O)(=O)NCCc3ccc(Cl)cc3)cc21	0.9%	-67.6*	-14.6%	0.4%	-29.5%	1.8%
CC1(C)Cc2c(ccc3ccccc23)/C(=C/C(=O)N2CCCCC2)N1	-11.3%	?	-4.9%	1.9%	-47.6%	35.5µM*
Cn1c(=O)c(Oc2ccc(Cl)cc2)c(O)c2ccccc21	-5.2%	-3.4	18.5%	4.3%	2.8%	-17.5%
Cc1cc(CN(C)C(=O)c2cc(COc3ccc4ncccc4c3)on2)on1	-3.8%	0.8	18.6%	5.4%	-44.1%	-20.0%
Cc1ccc(OCC(=O)N(Cc2ccco2)Cc2ccco2)cc1C	nt	-60.4*	nt	0.3%	nt	nt
COc1ccc(/C=N/NC(=O)c2ccccc2O)cc1Cn1cc(Cl)cn1	?	-20.8	-36.2%	-3.0%	-4.1%	-32.5%
O=C(c1ccc(CS(=O)Cc2ccccc2Cl)o1)N1CCN(c2cccc(Cl)c2)CC1 (centres undefined)	-1.4%	-39.9	-0.5%	0.7%	-44.7%	31.6µM*
O=C(CSc1nc2ccccc2nc1Cc1ccc(Cl)cc1)N1CCCCC1	nt	?	nt	21.8%	nt	nt
CCOc1cccc(-c2c(C(=O)N/N=C(\C)c3ccncc3)nnn2-c2nonc2N)c1	1.1%	-62.5*	3.8%	-2.6%	-4.3%	-10.8%
COc1ccc(-n2cc(C(=O)Nc3ccccc3C#N)c3ccccc3c2=O)cc1	nt	0.4	nt	0.5%	nt	nt
CCOC(=O)c1nnc(-c2ccccc2)o1	1.3%	-0.8	3.7%	1.9%	2.7%	6.6%
SMILES	S-ASM inh	RXFP1 antagonist	gsp ag	RXFP1 agonist	Integrin act MD	gsp antagonist
COc1cc(C2C(C(=O)c3cc4ccccc4o3)=C(O)C(=O)N2CCN2CCOCC2)ccc1OCCC(C)C (centres undefined)	-2.2%	-5.5	?	28.2µM*	-9.3%	9.5%
Cc1cccnc1CN1CCN(C(=O)c2cc(COc3ccc4ncccc4c3)on2)CC1	-2.7%	-11.4	0.4%[15.4 µM]	0.5%	-27.3%	31.6µM*
COCCNC(=O)c1c(-c2ccccc2)c(-c2ccccc2)nn(C)c1=O	nt	-6.1	nt	-2.5%	nt	nt
CCCCNc1c(-c2ccc(OC)c(SC(C)CC)c2)nc2cc(C)ccn12 (centres undefined)	91.6%	nt	?	nt	-45.6%	39.8µM*
Cc1oc2c(c1C(=O)c1ccc(Cl)cc1)C(=O)C(=O)c1ccccc1-2	-5.6%	9.5	-29.0%	2.7%	-22.1%	56.2µM*
COc1ccccc1CN1COc2ccc3c(oc(=O)c4ccccc43)c2C1	nt	-1.9	nt	17.8µM*	nt	nt
COCCn1c(=N)c(S(=O)(=O)c2ccc(F)cc2)cc2c(=O)n3ccccc3nc21	25.1%	-15.9	?	6.3%	12.6%	-2.2%
Cc1ccc(-n2c(=O)c3ccc(C(=O)NCc4ccccc4Cl)cc3n(CC(=O)Nc3cccc(F)c3)c2=O)cc1	nt	nt	nt	11.9%	nt	nt
COc1ccc(NC(=O)/C(Cl)=C(/Cl)S(=O)(=O)Cc2ccc(C)cc2)cn1	-3.2%	-70.9*	-35.6%	0.0%	-45.1%	-8.5%
O=C(NC(Nc1nc2ccc([N+](=O)[O-])cc2s1)(C(F)(F)F)C(F)(F)F)c1cccnc1	-7.0%	-19.1	?	3.0%	-60.1%	35.5µM*
Cc1cc(C)n2nc(C)c(Br)c2n1	0.9%	-14.7	2.7%[15.4 µM]	5.1%	9.2%	-13.6%
Cc1nn(-c2ccccc2)c(C)c1NC(=O)COc1ccc2ccccc2c1	-0.5%	?	-56.1%	1.2%	-20.2%[7.66 µM]	15.8µM*
O=C(OCc1ccccc1)N(CCCCN(CCCNCc1ccccc1)C(=O)OCc1ccccc1)CCCNCc1ccccc1	-9.4%	-94.1*	-4.8%	nt	-59.0%	18.1%
CCc1cc(-c2n[nH]c(=S)n2-c2cccc(C)c2)cs1	-7.2%	-3.2	14.1%	-0.6%	2.8%	-12.6%
COc1ccc(-c2cc3nc4n(c(=O)c3s2)CCC4)cc1	-2.9%	21.7	15.8µM*	4.3%	-13.8%	4.9%
NS(=O)(=O)c1cc2c(cc1Cl)NC(c1ccccc1OCC(=O)O)NS2(=O)=O (centres undefined)	1.1%	-11.0	6.1%[15.4 µM]	0.9%	17.5%	-3.3%
Cc1ccc2[nH]c3c(=S)nc[nH]c3c2c1	11.6%	19.2	11.2µM*	3.55µM*	-57.6%	31.2%

Compound activity (PubChem)
